Test systems include SK-MEL-2 melanoma; EKVX NSCLC; SN12C renal; UO-31 renal; TK-10 renal; ACHN renal; CAKI-1 renal; A498 renal; CCRF-CEM leukemia; MOLT-4 leukemia.
Common to all, as to test: NCI-60 one-dose screen, 48 h (100 = growth as untreated, 0 = no growth, -100 = all killed)
Common to all, as to conditions: 10 µM unless noted

Compounds without any hit were thinned out: in the full panel of roughly 83,000, 20% have a hit.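 Assay: single dose, 48 h. Readout: percent growth (0 = no net growth; negative = cell death). Active: <10.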 A number with no mark means an inactive call. Activity calls are given as the source filed them.

Regarding `CCOC(=O)Nc1ccc2c(c1)/C(=N\NC(=S)NC)c1ccccc1-2`, the growth in the experiment on SK-MEL-2 melanoma is 101%; in the experiment on EKVX NSCLC, 79.7%; with SN12C renal, 73.8%; in the experiment with UO-31 renal, 104%; with TK-10 renal, 76.7%; in the experiment on ACHN renal, 83.7%. For the same molecule, the growth in the experiment on CAKI-1 renal is 81.4%; in the experiment with A498 renal it was 33.6%; with CCRF-CEM leukemia, 61.8%; in the experiment with MOLT-4 leukemia, 87.4%.

In the case of `C=C(C)[C@@H]1CC[C@]2(C)[C@H](CC[C@@H]3[C@@H]([C@@](C)(O)CCC=C(C)C)CC[C@]32C)[C@@]1(C)CCC(=O)O`, the growth in the experiment on SK-MEL-2 melanoma was -41.6% [100 µM] (active); in the experiment with EKVX NSCLC, 8.69% [100 µM] (active); in the experiment with SN12C renal, -64.2% [100 µM] (active); with UO-31 renal, -93.1% [100 µM] (active); with TK-10 renal it was 18.1% [100 µM]; in the experiment with ACHN renal it was 6.72% [100 µM] (active). In addition, the growth in the experiment on CAKI-1 renal is 2.11% [100 µM] (active); in the experiment with A498 renal it was -20.2% [100 µM] (active); in the experiment on CCRF-CEM leukemia, 0.565% [100 µM] (active); in the experiment on MOLT-4 leukemia, -0.176% [100 µM] (active).

`CC[C@@H]1NC(=O)[C@@H]2CCCCN2C(=O)[C@@H]2CCCN2C(=O)[C@@H](NC(=O)[C@H](Cc2cc(F)cc(F)c2)NC(=O)Nc2ccc(C3CC3)cc2F)[C@H](C)OC(=O)[C@@H]2C[C@@H](C)CN2C1=O`: the growth in the experiment with SK-MEL-2 melanoma was 9.64% (active); in the experiment on EKVX NSCLC, 20.4%; in the experiment with SN12C renal, 12%; in the experiment with UO-31 renal it was 11.2%; in the experiment on TK-10 renal, 34%; with ACHN renal, 12.1%. Moreover, the growth with CAKI-1 renal was 9.54% (active); in the experiment with A498 renal, -5.62% (active); in the experiment on CCRF-CEM leukemia, 40.5%; in the experiment on MOLT-4 leukemia, 17%.

On to `CC(C)=CC/C=C(/C)[C@H]1CC[C@]2(C)[C@@H]1CC[C@@H]1[C@@]3(C)CCCNC(C)(C)[C@@H]3CC[C@]12C`, for which the growth in the experiment with SK-MEL-2 melanoma was -70% [100 µM] (active); with EKVX NSCLC it was -71.2% [100 µM] (active); with SN12C renal, -85.2% [100 µM] (active); in the experiment on UO-31 renal, -82.1% [100 µM] (active); in the experiment on TK-10 renal, -67% [100 µM] (active); with ACHN renal, -77% [100 µM] (active). The growth in the experiment with CAKI-1 renal is -79.9% [100 µM] (active); with A498 renal it was -88.6% [100 µM] (active); with CCRF-CEM leukemia it was -15.7% [100 µM] (active); with MOLT-4 leukemia, -25.6% [100 µM] (active).

In the case of `CCN(CC)CCSC(=O)C(O)(c1ccccc1)C1CCCC1` (stereo not given), the growth was 106% in the experiment with SK-MEL-2 melanoma; 120% in the experiment on EKVX NSCLC; 99.8% in the experiment on SN12C renal; 78.1% with UO-31 renal; 120% with TK-10 renal; 105% in the experiment with ACHN renal. Further, the growth was 92% in the experiment on CAKI-1 renal, 95.7% with A498 renal, 118% in the experiment with CCRF-CEM leukemia and 91.3% in the experiment on MOLT-4 leukemia.

As for `Cc1cccc(C[C@H](NC(=O)Nc2ccc(C)cc2F)C(=O)N[C@@H]2C(=O)N3C[C@H](O)C[C@H]3C(=O)N3CCN(C)C[C@H]3C(=O)N[C@@H](C)C(=O)N3C[C@H](C)C[C@H]3C(=O)O[C@H]2C)c1`, the growth in the experiment with SK-MEL-2 melanoma was 39.9%; in the experiment on EKVX NSCLC, 69.6%; in the experiment with SN12C renal it was 21.5%; with UO-31 renal it was 93%; in the experiment with TK-10 renal, 94.1%; in the experiment on ACHN renal it was 106%. The growth is 82.1% in the experiment on CAKI-1 renal, 32.8% with A498 renal, 62.5% in the experiment with CCRF-CEM leukemia and 40.4% in the experiment with MOLT-4 leukemia.

On to `O=[N+]([O-])c1ccc(O)c(-c2nc3ccccc3s2)c1`, for which the growth in the experiment with SK-MEL-2 melanoma is 99%; in the experiment on EKVX NSCLC it was 83.6%; with SN12C renal, 64.9%; with UO-31 renal it was 43.5%; in the experiment on TK-10 renal, 82.4%; in the experiment with ACHN renal, 85.6%. The growth in the experiment on CAKI-1 renal is 73%; in the experiment on A498 renal, 42.6%; in the experiment with CCRF-CEM leukemia, 77.3%; in the experiment with MOLT-4 leukemia it was 65.3%.

On to `O=c1[nH]c(CN2CCN(c3cccc(Cl)c3)CC2)nc2cc(Cl)ccc12`, for which the growth in the experiment on SK-MEL-2 melanoma is 46.7%; in the experiment on EKVX NSCLC it was 105%; in the experiment with SN12C renal, 89.3%; in the experiment with UO-31 renal, 9.86% (active); with TK-10 renal, 106%; with ACHN renal, 97.5%. Moreover, the growth in the experiment with CAKI-1 renal is 99.4%; in the experiment on A498 renal it was 114%; with CCRF-CEM leukemia it was 105%; in the experiment on MOLT-4 leukemia, 120%.

As to `C#CCNC(=O)CC[C@]1(C)[C@H]2CC[C@@H]3[C@@H]([C@@](C)(O)CCC=C(C)C)CC[C@@]3(C)[C@]2(C)CC[C@H]1C(=C)C`, the growth in the experiment with SK-MEL-2 melanoma was 49.1% [100 µM]; with EKVX NSCLC, 71.7% [100 µM]; in the experiment with SN12C renal it was 43.9% [100 µM]; in the experiment on UO-31 renal it was -95.8% [100 µM] (active); in the experiment on TK-10 renal, 70.5% [100 µM]; in the experiment on ACHN renal it was 7.69% [100 µM] (active). Further, the growth in the experiment on CAKI-1 renal is 1.83% [100 µM] (active); in the experiment on A498 renal it was 67.1% [100 µM]; with CCRF-CEM leukemia, -34.4% [100 µM] (active); in the experiment with MOLT-4 leukemia it was -29% [100 µM] (active).

For `O=C(NCCCCCCCNC(=O)OCc1ccc2c(Cl)cc(Cl)c(O)c2n1)OCc1ccc2c(Cl)cc(Cl)c(O)c2n1`, the growth with SK-MEL-2 melanoma was -70.6% (active); in the experiment with EKVX NSCLC, -45.8% (active); in the experiment on SN12C renal, -76.5% (active); with UO-31 renal, -100% (active); with TK-10 renal, -80.7% (active); with ACHN renal, -99.9% (active). Also, the growth with CAKI-1 renal is -93.4% (active); in the experiment with A498 renal it was -80.6% (active); in the experiment with CCRF-CEM leukemia, 4.67% (active); in the experiment with MOLT-4 leukemia, -2.43% (active).

In the case of `COc1ccc(/C=C(/C(=O)c2ccc(Cl)cc2)C(=O)C(F)(F)F)cc1`, the growth was 86.4% with SK-MEL-2 melanoma; 92.5% in the experiment on EKVX NSCLC; 98% with SN12C renal; 78.6% in the experiment on UO-31 renal; 75.3% in the experiment on TK-10 renal; 110% in the experiment with ACHN renal. Also, the growth with CAKI-1 renal was 94.3%; with A498 renal, 82.4%; in the experiment with CCRF-CEM leukemia it was 89.7%; with MOLT-4 leukemia, 85.8%.

Turning to `O=C1/C(=C/c2ccc(OCc3ccccc3)cc2)Oc2cc(OCCN3CCCCC3)ccc21`, the growth in the experiment on SK-MEL-2 melanoma is 112%; in the experiment with EKVX NSCLC it was 80.5%; in the experiment with SN12C renal it was 82.4%; in the experiment on UO-31 renal it was 70.6%; in the experiment with TK-10 renal it was 104%; in the experiment on ACHN renal, 89.6%. Further, the growth in the experiment on CAKI-1 renal is 70.5%; in the experiment on A498 renal it was 60.9%; with CCRF-CEM leukemia it was 73%; in the experiment on MOLT-4 leukemia, 76.1%.

For the origin of these results see PubChem BioAssay (NCI).
